# Test results from PubChem BioAssay (NCI).
# The panel holds about 83,000 compounds, 20% with a hit somewhere; the sample as a whole holds those more often.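 Step 1: grow cells in 96-well plates. Step 2: add test compound at a single concentration. Step 3: incubate 48 h. Step 4: record percent growth.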 Active and inactive are the calls of the source. The calls were made as follows: active = growth percent below 10; inactive = the rest.
# System: BT-549 breast
# Assay: NCI-60 one-dose screen, 48 h (100 = growth as untreated, 0 = no growth, -100 = all killed)
# Conditions: 10 µM unless noted
row,SMILES,growth
1,OC(Cc1cccnc1)c1ccccc1 (centres undefined),107% (inactive)
2,c1ccc2c(c1)[nH]c1c2cc[n+]2cc3c(cc12)CCCC3,72.7% (inactive)
3,CC(CCC(=O)O)(NC(=O)c1ccc([N+](=O)[O-])cc1)C(=O)O (centres undefined),114% (inactive)
4,O=Nc1ccc(O)c(=O)cc1,32.5% (inactive)
5,Cn1cc(-c2csc(-c3cn(C)c4ncccc34)n2)c2cc(Br)cnc21,95.2% (inactive)
6,O=C(N1CCC(CN=c2cc3n(-c4ccc(Cl)cc4)c4ccccc4nc-3cc2Nc2ccc(Cl)cc2)CC1)N1CC1,-82.5% (active)
7,COc1ccc(C2=NNC(c3cc(Cc4ccc(O)c(C5CC(c6ccc(OC)cc6)=NN5)c4)ccc3O)C2)cc1 (centres undefined),58.1% (inactive)
8,COc1cc(C2=NN(C(C)=O)C(c3ccc(OC(C)=O)cc3OC(C)=O)O2)c(OC(C)=O)c2ccccc12 (centres undefined),23.8% (inactive)
9,CCCCC(C#N)C(N)=O (centres undefined),114% (inactive)
10,O=C(Cn1ccnc1)NC(c1ccccc1)c1ccccc1,105% (inactive)
11,CCOC(=O)c1cc(-c2cccnc2)nc2c(Cl)cc(Cl)cc12,109% (inactive)
12,CCOC(=O)c1c2c(c(C)n1Cc1ccc(OC)cc1)-c1nc(N)ncc1CC2,119% (inactive)
13,CC[C@]1(O)CC2CN(CCc3c([nH]c4ccccc34)[C@@](C(=O)OC)(c3cc4c(cc3OC)N(C)[C@H]3[C@@](O)(C(=O)OC)[C@H](OC(C)=O)[C@]5(CC)C=CCN6CC[C@]43[C@@H]65)C2)C1 (some centres undefined),34.2% (inactive)
14,Cc1cc(C(C)(C)c2cc(C)c(O)c(CN(C)C)c2)cc(CN(C)C)c1O,84.5% (inactive)
15,Nc1ccccc1-c1ccc([N+](=O)[O-])cc1,-33.9% (active)
16,O=C1/C(=C/c2ccc([N+](=O)[O-])o2)Oc2ccc(Cl)cc21,-53.4% (active)
17,O=C(C(=O)N1CCOCC1)c1ccc(OC2OC(CO)C(O)C(O)C2O)cc1 (centres undefined),108% (inactive)
18,COc1cc2cn3c4ccc(O)cc4nc(N)c3c2cc1OC,20.6% (inactive)
19,CC12CCCCC1C(C(N)=O)C(=O)O2 (centres undefined),113% (inactive)

row,SMILES,growth
1,CC1=C(C(=O)Nc2ccccc2)C(c2ccc3c(c2)OCCO3)NC(=O)N1 (centres undefined),95.9% (inactive)
2,COc1cc(C2NC(c3ccc(Cl)cc3)C(C)C(=NC(=O)c3cnccn3)C2C)cc(OC)c1OC (centres undefined),102% (inactive)
3,Fc1ccc(-c2nnc(/C=C/c3cn(-c4ccccc4)nc3-c3ccccc3)o2)cc1,86.6% (inactive)
4,Clc1ccc([C@@H]2C[C@@H]3Cc4cc(Br)c5ccccc5c4N2O3)c(Cl)c1,97.7% (inactive)
5,COc1ccc(Nc2ccnc(NCCCNc3ccnc4cc(Cl)ccc34)n2)cc1,-16.8% (active)
6,O=C(CCc1nnc(SCc2ccccc2)s1)c1nc2ccccc2[nH]1,108% (inactive)
7,O=C(CSc1nnc(Nc2ccccc2)s1)NCCc1ccc(F)cc1,109% (inactive)
8,O=C1Nc2ccccc2C12Nc1cc(Cl)ccc1S2 (centres undefined),76.2% (inactive)
9,Nc1nc(N)c([N+](=O)[O-])c(=O)[nH]1,114% (inactive)
10,CC(C)C(=O)Cc1cnccn1,110% (inactive)
11,CCS(=O)(=O)OCCCl,89.6% (inactive)
12,CC(O)c1nc2c(c(=O)n(C)c(=O)n2C)n1C (centres undefined),109% (inactive)
13,NC(=O)SCC(=O)Nc1ccccc1-c1ccccc1,89.4% (inactive)
14,Cc1c(NCc2nnc3n(Cc4ccccc4)c(=O)c4c5c(sc4n23)CCCC5)c(=O)n(-c2ccccc2)n1C,91.7% (inactive)
15,NC(N)=NC(N)=NCCCc1ccccc1,49.5% [100 µM] (inactive)
16,Cn1[nH]cc(/C=N/C(N)=O)c1=O,113% (inactive)
17,O=C(Oc1ccc[nH]c1=O)c1cccc(Cl)c1,88.4% (inactive)
18,Nc1nonc1-c1nc2ccccc2n1CC(=O)Nc1ccc2c(c1)COC2=O,81.3% (inactive)

# System: MDA-MB-435 melanoma
# Assay: as above
# Conditions: 10 µM unless noted
row,SMILES,growth
1,OC(Cc1cccnc1)c1ccccc1 (centres undefined),110% (inactive)
2,c1ccc2c(c1)[nH]c1c2cc[n+]2cc3c(cc12)CCCC3,11.5% (inactive)
3,CC(CCC(=O)O)(NC(=O)c1ccc([N+](=O)[O-])cc1)C(=O)O (centres undefined),105% (inactive)
4,O=Nc1ccc(O)c(=O)cc1,32% (inactive)
5,Cn1cc(-c2csc(-c3cn(C)c4ncccc34)n2)c2cc(Br)cnc21,55.2% (inactive)
6,O=C(N1CCC(CN=c2cc3n(-c4ccc(Cl)cc4)c4ccccc4nc-3cc2Nc2ccc(Cl)cc2)CC1)N1CC1,-29.4% (active)
7,COc1ccc(C2=NNC(c3cc(Cc4ccc(O)c(C5CC(c6ccc(OC)cc6)=NN5)c4)ccc3O)C2)cc1 (centres undefined),12.1% (inactive)
8,COc1cc(C2=NN(C(C)=O)C(c3ccc(OC(C)=O)cc3OC(C)=O)O2)c(OC(C)=O)c2ccccc12 (centres undefined),28.8% (inactive)
9,CCCCC(C#N)C(N)=O (centres undefined),114% (inactive)
10,O=C(Cn1ccnc1)NC(c1ccccc1)c1ccccc1,99.4% (inactive)
11,CCOC(=O)c1cc(-c2cccnc2)nc2c(Cl)cc(Cl)cc12,95% (inactive)
12,CCOC(=O)c1c2c(c(C)n1Cc1ccc(OC)cc1)-c1nc(N)ncc1CC2,110% (inactive)
13,CC[C@]1(O)CC2CN(CCc3c([nH]c4ccccc34)[C@@](C(=O)OC)(c3cc4c(cc3OC)N(C)[C@H]3[C@@](O)(C(=O)OC)[C@H](OC(C)=O)[C@]5(CC)C=CCN6CC[C@]43[C@@H]65)C2)C1 (some centres undefined),-17.8% (active)
14,Cc1cc(C(C)(C)c2cc(C)c(O)c(CN(C)C)c2)cc(CN(C)C)c1O,78.1% (inactive)
15,Nc1ccccc1-c1ccc([N+](=O)[O-])cc1,52.4% (inactive)
16,O=C1/C(=C/c2ccc([N+](=O)[O-])o2)Oc2ccc(Cl)cc21,-72.8% (active)
17,O=C(C(=O)N1CCOCC1)c1ccc(OC2OC(CO)C(O)C(O)C2O)cc1 (centres undefined),108% (inactive)
18,COc1cc2cn3c4ccc(O)cc4nc(N)c3c2cc1OC,12.4% (inactive)
19,CC12CCCCC1C(C(N)=O)C(=O)O2 (centres undefined),120% (inactive)

row,SMILES,growth
1,CC1=C(C(=O)Nc2ccccc2)C(c2ccc3c(c2)OCCO3)NC(=O)N1 (centres undefined),102% (inactive)
2,COc1cc(C2NC(c3ccc(Cl)cc3)C(C)C(=NC(=O)c3cnccn3)C2C)cc(OC)c1OC (centres undefined),108% (inactive)
3,Fc1ccc(-c2nnc(/C=C/c3cn(-c4ccccc4)nc3-c3ccccc3)o2)cc1,100% (inactive)
4,Clc1ccc([C@@H]2C[C@@H]3Cc4cc(Br)c5ccccc5c4N2O3)c(Cl)c1,4.61% (active)
5,COc1ccc(Nc2ccnc(NCCCNc3ccnc4cc(Cl)ccc34)n2)cc1,-94.7% (active)
6,O=C(CCc1nnc(SCc2ccccc2)s1)c1nc2ccccc2[nH]1,102% (inactive)
7,O=C(CSc1nnc(Nc2ccccc2)s1)NCCc1ccc(F)cc1,101% (inactive)
8,O=C1Nc2ccccc2C12Nc1cc(Cl)ccc1S2 (centres undefined),95.4% (inactive)
9,Nc1nc(N)c([N+](=O)[O-])c(=O)[nH]1,104% (inactive)
10,CC(C)C(=O)Cc1cnccn1,101% (inactive)
11,CCS(=O)(=O)OCCCl,106% (inactive)
12,CC(O)c1nc2c(c(=O)n(C)c(=O)n2C)n1C (centres undefined),111% (inactive)
13,NC(=O)SCC(=O)Nc1ccccc1-c1ccccc1,109% (inactive)
14,Cc1c(NCc2nnc3n(Cc4ccccc4)c(=O)c4c5c(sc4n23)CCCC5)c(=O)n(-c2ccccc2)n1C,73.5% (inactive)
15,NC(N)=NC(N)=NCCCc1ccccc1,60.5% [100 µM] (inactive)
16,Cn1[nH]cc(/C=N/C(N)=O)c1=O,119% (inactive)
17,O=C(Oc1ccc[nH]c1=O)c1cccc(Cl)c1,108% (inactive)
18,Nc1nonc1-c1nc2ccccc2n1CC(=O)Nc1ccc2c(c1)COC2=O,5.9% (active)
